Pf Dd2 growth: inhibitors of Plasmodium falciparum Dd2 growth; P. falciparum Dd2 growth, SYBR Green, 72 h; 4.3% of 120,000 active; AID 1347417; Potency, µM (top dose mostly 28.9 µM), for inactives: top-dose activity, negative = inhibition, usual class: inhibitors; active = well fitted inhibition curve with a large enough effect;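 note: plate controls were DMSO vehicle for no effect and reference drug for full effect; nearly all actives have a fitted effect of over 65% in size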
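Infected erythrocytes (Dd2, 0.3% parasitemia, 2.5% hematocrit final) are added to compound in RPMI-1640/Albumax II medium, grown 72 h at 37C in low oxygen, then lysed with saponin/Triton-X containing SYBR Green and read by fluorescence.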
Active calls of the source: *; i = inactive; ! = a repeat was not active; [ ] = dose if it differs, or a comment. This is one part of a sample in which hits are shown more often than they occur. Potency is the fitted concentration of half-maximal effect.

SMILES | Pf Dd2 growth
O=C(Cc1ccccc1Cl)N1CCC(c2n[nH]c(=O)n2Cc2ccc(F)cc2)CC1 | -13%
COc1ccc(Cn2c(SCc3ccc(C(=O)NC4CCCC4)cc3)nc3ccncc32)cc1 | -13%
CC(C)(C)OC(=O)N1CCC(c2c(C(=O)NCc3cccs3)cnn2-c2cccc(F)c2)CC1 | 7.9µM*
CCn1ncc(N2CCC(NC(=O)CC3CCCC3)CC2)cc1=O | 3%
COc1cccc(CC(=O)N2CCCCCCNC(=O)CC2)c1 | -15%
O=C1CCN(C(=O)c2ccc3ccccc3n2)CCOCCN1 | 4%
CCCC1(CO)CCCN(Cc2cc(OC)c(OC)cc2F)C1 (centres undefined) | -14%
CCCC(=O)N1CC2(CCCN2CC2CC2)Cc2ccccc21 (centres undefined) | 8.9µM*
COc1cccc(C(=O)N(C)Cc2cccc(C(F)(F)F)c2)c1 | -26%[44.1 µM]
CCC1(C(=O)Nc2ccc(C)c(F)c2)CCCCC(=O)N1 (centres undefined) | i
c1csc(-c2nc3ccncc3[nH]2)c1 | 18µM*!
COc1cc(NC(=O)Cn2nc3n(c2=O)CCCCC3)cc(OC)c1 | -10%
COc1ccc(-n2c(-c3ccco3)nc3c(cnn3-c3ccc(Cl)cc3)c2=O)cc1 | 10µM*
COc1ccc(CN2CCOc3nc(-c4ccc(O)c(F)c4)ncc3C2=O)cc1 | i
COCCN1Cc2[nH]nc(-c3ccccc3)c2CC1=O | -18%[44.1 µM]
Cc1ccc(CN2CCN(C3CCN(Cc4ccccn4)CC3)CC2CCO)o1 (centres undefined) | -7%
Cc1ccc(C(=O)N2CCCCCNC(=O)[C@@H]3CCCC[C@@H]32)s1 | -1%
Cc1cc(C)cc(OCC(=O)NCC(c2ccc(Cl)cc2)N2CCCCC2)c1 (centres undefined) | 11µM*
FC(F)(F)c1ccc(-c2noc(-c3ncn4c3COC(c3ccccc3Cl)C4)n2)cc1 (centres undefined) | -12%
COc1ccc(-c2cc(N3CCCN(C(=O)Cc4c(F)cccc4Cl)CC3)n[nH]2)cc1 | i
Cc1cccc(CC(=O)N2CCC3(CCCCO3)CC2)c1 | -1%
CCOC(=O)c1c(C)oc2nc(C)nc(NCC3CCN(Cc4cc(C)ccc4C)CC3)c12 | -3%
CCN1CCN(C(=O)Cn2ncc3c4ccccc4n(Cc4c(C)cc(C)cc4C)c3c2=O)CC1 | 13µM*
O=C(c1cncc(Cl)c1)N1CCC(c2nn(-c3ccc(F)cc3)c(=O)[nH]2)CC1 | -15%
Cc1ccc(Cl)cc1N1CCN(C(=O)C2CCN(S(=O)(=O)c3c(C)noc3/C=C/c3ccccc3F)CC2)CC1 | -11%
SMILES | Pf Dd2 growth
O=C(CSc1nc2ccccc2c2nc(-c3ccccc3)nn12)Nc1ccc(Br)cc1 | i
NC(=O)c1cc[nH]c1C1CCCN(C(=O)NC2CCCCC2)C1 (centres undefined) | 5%
COC(=O)c1c(-c2ccc(Cl)cc2)noc1N1CCN(c2cccc(C(F)(F)F)c2)CC1 | 7.1µM*
O=C(NCCc1ccccc1)c1ccc(CSc2nc3cccnc3n2Cc2ccc(F)cc2)cc1 | 8.9µM*
O=C(CCn1ccn2nc3c(c2c1=O)CCCC3)NCc1ccccc1Cl | -6%
c1cncc(C2=NOC3(CCN(C4CCCCC4)CC3)C2)c1 | 21%[44.1 µM]
O=C(C1CCCCC1)N1CC[C@H](c2nc3ccc(C(F)(F)F)cc3[nH]2)C1 | i
C[C@@H]1CN(c2nc(-c3ccccc3)no2)CC[C@@]1(O)C1CCC1 | -13%
COCCN1C(=O)CCC2(C(=O)NCCc3c[nH]c4ccccc34)CCCC=C12 (centres undefined) | -19%
CCc1ccc(NC(=O)CC(c2cc(OC)c(OC)c(OC)c2)N2Cc3ccccc3C2=O)cc1 (centres undefined) | -19%
CC1(C(=O)NCCCN2CCc3ccccc3C2)CCCCC(=O)N1 (centres undefined) | -13%
CC(=O)Nc1ccc(S(=O)(=O)N[C@H]2CO[C@H]3[C@@H]2OC[C@@H]3Nc2nccc(C(C)(C)C)n2)cc1 | -9%
COc1ccc(-c2noc(-c3cccn3CC(=O)N3CCc4ccccc43)n2)cc1F | 25%
CC(C)c1nnc(C2CN(C(=O)c3cccs3)CC23CCOCC3)o1 (centres undefined) | -11%
CC(C)C(=O)Nc1ccc(C2(C(=O)N3CCN(c4ccccc4)CC3)CCCCC2)cc1 | 7.9µM*
CN(C)c1cccc(C(=O)NC2CCCN(c3cc(-c4ccccc4)[nH]n3)C2)c1 (centres undefined) | -1%
COC[C@H]1CCCN1Cc1nc(C2(O)CCN(CC(C)C)CC2)cs1 | i
O=C(NCc1ccc2c(c1)OCO2)c1nc(-c2cccnc2)c2cnccn12 | i
CO[C@@](C(=O)N1CCOC[C@H]1c1ncc(-c2ccccc2)[nH]1)(c1ccccc1)C(F)(F)F | i
Cc1noc(C)c1-c1cc2cc(C(C)C)oc2c(NCCN2CCOCC2)n1 | 10µM*
O=C(NCc1cccs1)c1nc(-c2ccc(F)cc2)c2ccccn12 | -22%

High-throughput results as filed in PubChem BioAssay.
